Our source for the outcome values is PubChem BioAssay AID1053125 (Broad Institute, 2014).

Potency and affinity values are given separately. The source made the active and inactive calls.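 The calls were made as follows: active = viability loss whose fitted half-maximal concentration is at most twice the top valid tested dose; inconclusive = flat curve with 30 to 70% loss, or poor fit; inactive = the rest.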

The test is described as follows: HepG2 cell cytotoxicity, dose response, cytotoxicity control, ATP luminescence, cherry-pick, set 6 (AID 1053125).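 Also: negative values mean loss of viability signal.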 The settings on record: HepG2 viability, ATP luminescence (CellTiter-Glo), 72 h; series mostly up to 26 µM. On the technique in general: In ATP-based viability assays light output follows the ATP content of the culture.
In the case of `CCNc1nc2nc3ccc(C)cn3c(=O)c2cc1C(=O)NCC1CCCO1` (stereo not given), the outcome was inactive.
As for `COc1ccc(Br)c(Cn2c(C)c(C(=O)NCc3ccc4c(c3)OCCO4)sc2=O)c1`, the entry is “inactive”; as for `Cn1cc(C(c2ccccc2OCC(=O)O)c2cn(C)c3ccccc23)c2ccccc21`, “inactive”; as for `N=c1c(C(=O)NCC2CCCO2)cc2c(=O)n3ccccc3nc2n1Cc1ccc(Cl)cc1` (stereo not given), “inactive”.
For `COCc1cc(C)nc(SCC(=O)Oc2ccc(Cl)cc2)c1C#N`, the call was inactive.
The value for `COc1ccccc1NS(=O)(=O)c1cc(NC(=O)CCNC(C)=O)ccc1C` was “inactive”; that for `O=C(CCc1c[nH]c2ccccc12)OCC(=O)c1ccccc1` was “inactive”.
For `Cc1c(Nc2c3ccccc3nc3ccccc23)c(=O)n(-c2ccccc2)n1C`, the outcome was inactive.
As for `COc1cccc(N2CCN(C(=O)C3CCCN(S(=O)(=O)c4cnc[nH]4)C3)CC2)c1` (stereo not given), the entry is “inactive”.
For `Cc1cc(C)nc(SCC(=O)Nc2ccc(S(=O)(=O)Nc3onc(C)c3C)cc2)n1`, the compound was called inactive.
As for `COc1ccc(Cn2nnnc2C(CC(C)C)N2CCC(C(N)=O)CC2)cc1` (stereo not given), the entry is “inactive”.
The value for `CCN(CC)Cc1c(O)c(Cl)cc2c(C)cc(=O)oc12` was “inactive”; that for `CCc1nc(SCC(=O)c2ccccc2)c2ccccc2n1` was “inactive”.
Regarding `Cc1cc(OC(=O)c2ccccc2Cl)ccc1N1C(=O)CCC1=O`, the compound was called inactive.
With `Cc1cccn2c(=O)c3cc(C(=O)NCc4ccco4)c(=N)n(CCc4ccccc4)c3nc12`, the compound was classed as inactive.
As for `CCOC1=NN(c2ncc(C(F)(F)F)cc2Cl)C(=O)C1`, the entry is “inactive”.
For the compound `Cc1cccn2c(=O)c3cc(C(=O)NCc4ccc(F)cc4)c(=N)n(CCCN4CCOCC4)c3nc12`, the compound was classed as inactive.
As for `COc1cc(C(c2c(C(=O)O)[nH]c3ccccc23)c2c(C(=O)O)[nH]c3ccccc23)ccc1OCc1ccccc1`, the entry is “inactive”; as for `O=[N+]([O-])c1cccc(-c2n[nH]c(=S)n2-c2ccc(Br)cc2)c1`, “inactive”.
On to `Cc1c(C=O)c2ccccn2c1C(=O)c1cccs1`, for which the call was inactive.
`CCC(=O)NCCCNc1nc2c(C)cccc2cc1C#N`: the outcome was inactive.
Regarding `COc1ccc(CCNC(=O)CSc2cn(Cc3cccc(C)c3)c3ccccc23)cc1OC`, the result was inactive.
As for `CC(C)c1ccc(/C=C2\Oc3c(ccc(O)c3CN3CCN(C)CC3)C2=O)cc1`, the entry is “inactive”; as for `COC(=O)c1cc(=O)n(Cc2ccc3c(c2)OCO3)c(=Nc2ccc(F)c(Cl)c2)s1`, “inactive”.
As for `Clc1cccc(CN2CCN(Cc3nc(CCc4ccccc4)no3)CC2)c1`, the entry is “inactive”; as for `COc1ccc(NC(=O)C2CCC(CNS(=O)(=O)c3cccs3)CC2)cc1` (stereo not given), “inactive”; as for `N#C/C(=C\c1ccco1)C(=O)Nc1cccc2ncccc12`, “inactive”.
As for `O=C(Cc1csc(-c2ccccc2)n1)NCc1ccccc1F`, the compound was called inactive.
The value for `COc1ccc(C2c3ccc(O)cc3Oc3ncn4nc(-c5ccccn5)nc4c32)cc1` (stereo not given) was “inactive”; that for `N#C/C(=C\c1ccc(N2CCOCC2)o1)C(=O)NCCc1ccccc1` was “inactive”; that for `Cc1c(C(=O)NCc2cccc([N+](=O)[O-])c2)sc(=O)n1Cc1cccc(F)c1` was “inactive”.
The value for `Cn1cccc1/C=N/NC(=O)c1sc2cc(Cl)ccc2c1Cl` was “inactive”.
In the case of `Cc1cc(-c2ccccc2)c2ccc(NC(=O)C(C)(C)C)nc2n1`, the call was inactive.
As for `O=c1[nH]c(Nc2ccccc2Cl)cc2ccccc12`, the entry is “inactive”; as for `CCOCCCNC(=S)N1CCCN(c2nc3cc(C)c(C)cc3cc2C#N)CC1`, “inactive”.
